We go through 13 compounds from PubChem BioAssay (NCI).

Common to all, as to experiment: NCI-60 one-dose screen, 48 h (100 = growth as untreated, 0 = no growth, -100 = all killed)
What all share (conditions): 10 µM unless noted

The subject of test [1] is NCI-H23 lung.
Test [2] concerns NCI-H226 lung.
Test [3] deals with NCI-H322M lung.
Test [4] has as its system HOP-62 NSCLC.
The subject of test [5] is NCI-H460 lung.
For test [6], the system named is HOP-92 NSCLC.
Test [7] deals with NCI-H522 lung.
The subject of test [8] is A549/ATCC NSCLC.
Test [9] relates to 786-0 renal.
In test [10] the test system is COLO 205 colon.

SMILES strings stand for the structures. This is part of a sample that, as a whole, favours compounds with a hit. Of some 83,000 tested, about 20% had one in any assay.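 Single-dose data. Exposure time 48 hours. Values below 10 considered active.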 Values without a mark were called inactive. The source made the active and inactive calls.

As for `CC(C)(C)[Si](C)(C)OC1[C@@H](O[Si](C)(C)C(C)(C)C)[C@@H](CNC(=O)NC(=O)CCl)O[C@H]1n1cnc2c(NC(=O)Nc3ccccc3)ncnc21` (stereo not given in full), the growth in test [1] is -93.3% (active); in test [2] it was -93.8% (active); in test [3], 120%; in [4], -95.5% (active); in test [5], 11.9%; in [6] it was -74% (active). The growth in test [7] was -61.9% (active); in test [8], 1.49% (active); in [9], -93.8% (active); in test [10], -18.3% (active).

`COc1cc2c(cc1OC)C(=O)/C(=C/c1cc(C)c(O)c(C)c1)S2`: the growth in [1] is 39.2%; in test [2] it was 55.7%; in test [3], 50.4%; in [4], 39.4%; in test [5] it was 18.5%; in test [6], 88.6%. Also, the growth in [7] was -7.24% (active); in test [8] it was 36.9%; in test [9], 39.6%; in test [10], 104%.

Regarding `O=C1Nc2cc(-c3ccc(NS(=O)(=O)c4ccccc4)cc3)ccc2/C1=C/c1ccc[nH]1`, the growth in test [1] is 29.9%; in test [2], 65.9%; in test [3] it was 49.6%; in [4], 106%; in test [5] it was 11.4%; in test [6] it was 95.7%. The growth was 76.4% in test [7], 86.6% in test [8], 108% in [9] and 125% in test [10].

On to `CCCCCCCCO/N=C\c1c2c(O)c3c(O)c(C)c4c(c3c1O)C(=O)C(C)(O/C=C\C(OC)C(C)C(OC(C)=O)C(C)C(O)C(C)C(O)C(C)/C=C\C=C(\C)C(=O)N2)O4` (stereo not given), for which the growth in test [1] was 22.2%; in [2], 28%; in test [3] it was 45.9%; in test [4], 36%; in test [5] it was 3.79% (active); in test [6], -4.97% (active). Also, the growth in test [7] was 5.64% (active); in [8], 17.4%; in test [9] it was 27.9%; in [10], 4.9% (active).

In the case of `Cc1ccc(-n2nc3c(c(C#N)c2=O)CC(c2ccccc2[N+](=O)[O-])C([N+](=O)[O-])=C3O)cc1` (stereo not given), the growth in [1] was 93.2%; in test [2], 92.1%; in test [3], 88%; in [4], 84.6%; in [5], 95.4%; in test [6], 88.5%. Besides, the growth was 89.4% in test [7], 90.1% in test [8], 82.7% in [9] and 101% in [10].

`Cc1cc2nc3c4ccc(Br)cc4n(CCN(C)C)c3nc2cc1C`: the growth in [1] is 14.8%; in [2] it was 1.57% (active); in test [3] it was 18.9%; in test [4], 16%; in test [5], 2.47% (active); in test [6], 34.8%. Moreover, the growth in [7] is -1.24% (active); in [8], 5.41% (active); in test [9] it was 23.2%; in test [10] it was -8% (active).

With `O=C(NNc1nc2c(F)cccc2n2cccc12)c1cnccn1`, the growth is 24.8% in [1]; 31.7% in test [2]; 25.5% in test [3]; 30.2% in test [4]; 11.6% in test [5]; 67.4% in test [6]. The growth in [7] was 2.24% (active); in [8], 15.7%; in test [9] it was 27.4%; in test [10], -4% (active).

Consider `CC(=O)CCC(=O)OCc1cc(=O)c(O)co1`, for which the growth in test [1] is 92.8%; in test [2], 109%; in [3], 98.2%; in [4], 105%; in [5], 112%; in test [6], 105%. Also, the growth in test [7] is 96%; in test [8], 101%; in test [9] it was 99.8%; in [10], 125%.

With `CCN(CC)CC[n+]1cc2cc(OC)c(OC)cc2c2ccc3cc4c(cc3c21)OCO4`, the growth in test [1] is 3.47% (active); in test [2], 29.7%; in test [3] it was -15.9% (active); in test [4] it was -4.95% (active); in test [5], -65.7% (active); in [6] it was 14.7%. The growth is -19.1% (active) in test [7], -41.2% (active) in test [8], 3.36% (active) in [9] and 13.9% in test [10].

Regarding `O=S(=O)(NCCNc1nccc(-c2c(-c3cccc(O)c3)nc3occn23)n1)c1cccc(F)c1`, the growth in [1] is 97.9%; in [2], 105%; in test [3], 97.3%; in test [4], 121%; in test [5], 95.9%; in [6], 93%. Further, the growth in test [7] was 81.1%; in [8] it was 92.6%; in test [9], 91.5%; in [10], 30.1%.

For the compound `COc1ccc(C/C(=C(\C)c2ccc(OCCN3CCCC3)cc2)c2ccc(OCCN3CCCC3)cc2)cc1`, the growth in test [1] is 83.9%; in test [2] it was 84.4%; in test [3], 81.7%; in [4] it was 80.3%; in [5] it was 6.71% (active); in test [6], 26.4%. Besides, the growth in test [7] is 56.8%; in test [8], 69.3%; in test [9], 69.1%; in test [10], -25.8% (active).

As to `CCOC(=O)CC1CSC(N/N=C/c2ccc(-n3cccn3)cc2)=N1` (stereo not given), the growth in test [1] is 101%; in test [2], 95%; in test [3], 104%; in test [4], 105%; in [5] it was 107%; in [6], 99.3%. Also, the growth in [7] is 99.1%; in test [8] it was 93.1%; in test [9], 108%; in [10], 126%.

On to `COC(=O)N[C@H]1CCc2c(Cl)c(OC)c(OC)c(OC)c2-c2ccc(SC)c(=O)cc21`, for which the growth in test [1] was 34%; in test [2], 22.7%; in test [3], 35.4%; in test [4] it was 38%; in [5] it was -11.4% (active); in [6], 1.96% (active). The growth in test [7] is 21.7%; in test [8], 19.8%; in test [9] it was 7.29% (active); in [10], -24.3% (active).
